In ChEMBL document CHEMBL3433997, “St. Jude Leishmania screening dataset” (2016):

How the values were obtained:
Assay type in all cases: functional
[1] = biological target: Solute carrier family 2, facilitated glucose transporter member 1 (Homo sapiens) (UniProt P11166); assay: ST_JUDE_LEISH: Cytotoxicity at 2uM final concentration against transgenic Leishmania Mexicana promastigotes LmGLUT1 that are glucose transport deficient and complemented with the human glucose transporter GLUT1. Activity is measured by DNA content using SYBR green in vitro
[2] = biological target: Hexose transporter 1 (Plasmodium falciparum) (UniProt O97467); assay: ST_JUDE_LEISH: Cytotoxicity at 2uM final concentration against transgenic Leishmania Mexicana promastigotes LmPfHT that are glucose transport deficient and complemented with the Plasmodium falciparum hexose transporter. Activity is measured by DNA content using SYBR green in vitro
[3] = biological target: Glucose transporter (Leishmania mexicana) (UniProt O61059); assay: ST_JUDE_LEISH: Cytotoxicity at 2uM final concentration against transgenic Leishmania Mexicana promastigotes LmGT2 that are glucose transport deficient and complemented with the L. Mexicana glucose transporter 2. Activity is measured by DNA content using SYBR green in vitro

Sequence of Solute carrier family 2, facilitated glucose transporter member 1 (Homo sapiens) (P11166 whole entry): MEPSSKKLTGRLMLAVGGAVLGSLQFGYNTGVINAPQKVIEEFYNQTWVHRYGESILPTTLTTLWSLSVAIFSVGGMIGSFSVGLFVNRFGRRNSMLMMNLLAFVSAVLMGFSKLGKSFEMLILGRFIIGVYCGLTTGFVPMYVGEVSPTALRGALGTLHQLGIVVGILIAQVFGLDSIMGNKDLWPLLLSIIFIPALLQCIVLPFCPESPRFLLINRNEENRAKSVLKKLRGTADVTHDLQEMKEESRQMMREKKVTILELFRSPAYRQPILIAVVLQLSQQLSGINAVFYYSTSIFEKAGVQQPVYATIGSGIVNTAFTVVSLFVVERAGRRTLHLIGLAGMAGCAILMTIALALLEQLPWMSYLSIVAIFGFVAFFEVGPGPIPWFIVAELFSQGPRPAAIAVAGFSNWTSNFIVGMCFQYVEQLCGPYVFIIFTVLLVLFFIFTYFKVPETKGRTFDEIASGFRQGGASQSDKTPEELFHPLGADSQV

Compound	inhibition [1]	inhibition [2]	inhibition [3]
Cc1ccc(C(=O)Nc2ccc(C)c(OC3CCN(Cc4ccco4)C3)c2)cc1 (stereo unspecified)	0.19%	1.86%	7.13%
Cc1cc(NC(=O)c2cc(Br)ccc2Cl)n(-c2nc(C)c(C)c(=O)[nH]2)n1	-1.92%	-1.98%	-4.55%
CN1CCN(Cc2ccc(OCc3cccc(COc4ccc(CN5CCN(C)CC5)cc4I)c3)c(I)c2)CC1	1.53%	0.72%	-0.68%
NC1=NC(CCc2ccccc2)N(c2ccccc2)C(N)=N1 (stereo unspecified)	10.1%	9.38%	9.31%
Cc1ccc(NC(=O)c2ccc3nccnc3c2)cc1OC1CCN(Cc2ccc(F)cc2)CC1	10.6%	11.1%	10.5%
CC(C)(C)Nc1nc(Nc2cccc([N+](=O)[O-])c2)nc(-n2ccnc2)n1	1.91%	1.9%	-1.47%
CNC(=O)C1Cc2c([nH]c3c(C)cccc23)C2(N1)C(=O)Nc1ccc(OC(F)(F)F)cc12 (stereo unspecified)	1.24%	1.59%	3.8%
CCC[C@@H]([C@@H](CC(C)C)C(=O)N[C@@H](CCC/N=C(/N)NS(C)(=O)=O)C(=O)Nc1nccs1)N(O)C=O	7.57%	9.74%	6.5%
CS(=O)(=O)N1CC2(CCN(CCC(NC(=O)Nc3ccccc3)c3ccc(Cl)c(Cl)c3)CC2)c2ccccc21 (stereo unspecified)	3.59%	3.17%	3.05%
COc1ccc(NC(=O)/C=C/c2ccc(Cl)c(Cl)c2)cc1N1CCN(C)CC1	9.73%	4.85%	6.48%
Cc1cc(NC(=O)c2ccco2)ccc1OC1CCN(Cc2ccc(F)cc2)C1 (stereo unspecified)	0.1%	0.21%	0.41%
CCn1c(CN2CCC(C)CC2)nc2cc(NC(=O)c3cccs3)ccc21	9.93%	9.8%	12.5%
Cc1cc(NCCC(=O)NCc2cccc(F)c2)nc(Nc2ccccc2)n1	8.44%	7.08%	-6.28%
N=C(Cc1ccc(Cl)cc1)NCCN1CCCCCC1	5.13%	7.11%	6.19%
CCNC(=O)N1CCN(c2nc(-c3ccccc3)nc(COC)c2Cc2ccc(C)cc2)CC1	4.13%	-1.41%	3.78%
CC1(C)N=C(N)N=C(N)C1c1ccc(Cl)c(Cl)c1 (stereo unspecified)	0.69%	2.94%	1.36%
COc1ccc2c(c1C1CCN(CCCCNC(=O)c3ccc(-c4ccc(Cl)cn4)cc3)CC1)CCCC2	2.21%	2.74%	3.95%
